Pf apPOL block – Pf-apPOL DNA polymerase inhibition | AID 1794808 | inhibition, % at 10 µM | 210,000 tested, 0.25% active | Recombinant Pf-apPOL, molecular beacon fluorescence, 1.5 h
mHTT-CaM PPI inh – disrupts binding of mutant huntingtin to calmodulin. P42858. AlphaScreen His-mHTT/GST-CaM binding, luminescence. inhibition, % at 15 µM. 190,000 tested, 3.6% active. AID 1671202;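 further: 0% = both proteins with DMSO and 100% = one protein alone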
Target sequence (P42858 whole entry, looked up, stated change not applied): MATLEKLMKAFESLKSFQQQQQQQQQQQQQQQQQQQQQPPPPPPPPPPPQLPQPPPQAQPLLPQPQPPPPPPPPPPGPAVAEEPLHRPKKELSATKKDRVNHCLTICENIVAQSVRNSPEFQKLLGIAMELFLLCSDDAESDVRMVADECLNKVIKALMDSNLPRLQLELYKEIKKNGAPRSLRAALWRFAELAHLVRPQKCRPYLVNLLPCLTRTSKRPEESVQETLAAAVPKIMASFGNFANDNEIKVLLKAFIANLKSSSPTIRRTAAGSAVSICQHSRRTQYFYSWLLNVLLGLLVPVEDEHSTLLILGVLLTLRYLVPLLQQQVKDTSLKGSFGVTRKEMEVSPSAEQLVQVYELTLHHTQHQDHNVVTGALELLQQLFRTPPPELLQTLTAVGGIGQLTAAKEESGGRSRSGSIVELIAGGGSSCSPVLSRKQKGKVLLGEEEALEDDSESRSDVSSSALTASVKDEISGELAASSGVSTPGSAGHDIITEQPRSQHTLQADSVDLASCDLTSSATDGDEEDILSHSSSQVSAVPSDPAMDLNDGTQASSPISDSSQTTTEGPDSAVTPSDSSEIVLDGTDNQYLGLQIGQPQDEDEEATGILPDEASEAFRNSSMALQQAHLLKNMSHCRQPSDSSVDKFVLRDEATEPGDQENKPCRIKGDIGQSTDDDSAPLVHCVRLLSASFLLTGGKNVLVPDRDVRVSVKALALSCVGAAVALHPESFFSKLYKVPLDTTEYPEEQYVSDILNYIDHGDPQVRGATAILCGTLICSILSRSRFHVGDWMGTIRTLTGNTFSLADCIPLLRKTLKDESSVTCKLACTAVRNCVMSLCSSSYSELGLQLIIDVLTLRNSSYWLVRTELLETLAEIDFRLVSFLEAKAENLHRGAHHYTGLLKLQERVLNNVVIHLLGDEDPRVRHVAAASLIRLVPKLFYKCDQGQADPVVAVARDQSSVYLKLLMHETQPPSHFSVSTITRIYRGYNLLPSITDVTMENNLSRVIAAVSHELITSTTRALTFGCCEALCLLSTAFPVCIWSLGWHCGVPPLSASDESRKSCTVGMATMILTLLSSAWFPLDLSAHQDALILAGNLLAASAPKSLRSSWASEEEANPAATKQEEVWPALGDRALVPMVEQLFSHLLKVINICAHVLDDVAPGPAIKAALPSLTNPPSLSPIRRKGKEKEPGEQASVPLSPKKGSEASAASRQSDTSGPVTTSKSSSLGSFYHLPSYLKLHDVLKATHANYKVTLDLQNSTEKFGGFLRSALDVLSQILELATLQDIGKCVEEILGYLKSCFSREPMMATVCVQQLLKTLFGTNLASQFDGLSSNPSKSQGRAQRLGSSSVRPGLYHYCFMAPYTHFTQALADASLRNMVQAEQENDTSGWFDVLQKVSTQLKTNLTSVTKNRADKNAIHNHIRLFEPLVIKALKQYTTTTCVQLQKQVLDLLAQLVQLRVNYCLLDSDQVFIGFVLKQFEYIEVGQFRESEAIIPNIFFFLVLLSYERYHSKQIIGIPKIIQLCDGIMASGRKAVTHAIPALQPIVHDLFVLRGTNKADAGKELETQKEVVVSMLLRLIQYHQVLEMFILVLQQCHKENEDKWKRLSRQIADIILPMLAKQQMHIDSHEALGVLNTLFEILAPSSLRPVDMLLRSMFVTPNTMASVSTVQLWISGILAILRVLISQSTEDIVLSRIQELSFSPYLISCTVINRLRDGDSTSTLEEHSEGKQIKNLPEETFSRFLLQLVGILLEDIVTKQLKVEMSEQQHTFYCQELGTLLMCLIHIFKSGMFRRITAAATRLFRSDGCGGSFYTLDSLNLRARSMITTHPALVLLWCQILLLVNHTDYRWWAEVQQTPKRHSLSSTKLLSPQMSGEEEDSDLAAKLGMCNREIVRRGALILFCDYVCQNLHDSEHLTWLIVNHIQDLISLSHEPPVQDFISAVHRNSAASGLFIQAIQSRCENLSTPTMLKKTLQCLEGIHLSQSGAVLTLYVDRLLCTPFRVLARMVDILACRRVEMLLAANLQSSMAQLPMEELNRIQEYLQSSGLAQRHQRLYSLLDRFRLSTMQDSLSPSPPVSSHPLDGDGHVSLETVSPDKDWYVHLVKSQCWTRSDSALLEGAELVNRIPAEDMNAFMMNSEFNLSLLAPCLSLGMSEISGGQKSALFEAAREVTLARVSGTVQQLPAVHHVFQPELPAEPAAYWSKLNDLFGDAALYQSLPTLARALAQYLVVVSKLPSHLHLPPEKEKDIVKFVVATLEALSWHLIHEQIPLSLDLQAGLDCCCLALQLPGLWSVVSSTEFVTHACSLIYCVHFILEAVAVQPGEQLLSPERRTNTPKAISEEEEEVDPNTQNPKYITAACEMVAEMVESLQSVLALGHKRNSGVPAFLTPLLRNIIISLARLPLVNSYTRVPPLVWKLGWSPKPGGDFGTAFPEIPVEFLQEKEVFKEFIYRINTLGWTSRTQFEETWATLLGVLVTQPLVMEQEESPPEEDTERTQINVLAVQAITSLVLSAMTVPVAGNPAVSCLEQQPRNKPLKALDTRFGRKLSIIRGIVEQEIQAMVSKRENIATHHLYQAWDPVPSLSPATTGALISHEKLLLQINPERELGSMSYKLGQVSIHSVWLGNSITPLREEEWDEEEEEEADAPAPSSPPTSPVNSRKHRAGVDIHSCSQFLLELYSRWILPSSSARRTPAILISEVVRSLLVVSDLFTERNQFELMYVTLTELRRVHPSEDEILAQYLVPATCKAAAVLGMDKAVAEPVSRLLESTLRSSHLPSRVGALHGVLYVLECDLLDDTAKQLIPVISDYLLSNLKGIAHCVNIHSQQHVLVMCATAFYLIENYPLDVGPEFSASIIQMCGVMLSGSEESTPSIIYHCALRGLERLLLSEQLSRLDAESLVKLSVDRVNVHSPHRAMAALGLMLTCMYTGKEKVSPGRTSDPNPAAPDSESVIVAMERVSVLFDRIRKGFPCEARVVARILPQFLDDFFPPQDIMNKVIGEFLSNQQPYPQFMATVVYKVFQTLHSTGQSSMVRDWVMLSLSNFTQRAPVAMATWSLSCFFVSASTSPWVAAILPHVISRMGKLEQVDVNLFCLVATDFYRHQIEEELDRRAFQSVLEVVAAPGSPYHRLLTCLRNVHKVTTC
The depositor's hits bear a star; · = no result given; ! = not confirmed by another sample. Many of the other results were omitted from the sample, so hits are more common in it than they were. No stated cut-off is given here; in the data, active means inhibition above about 50%; inactive means the rest.

SMILES | Pf apPOL block | mHTT-CaM PPI inh
CC(=O)NC(c1ccc(Cl)cc1Cl)c1ccc2cccnc2c1O (stereo not drawn) | 1.8 | 100.0*
COc1ccc(NC(=O)CN(c2ccc(Cl)cc2C)S(C)(=O)=O)cc1OC | -0.5 | 10.8
COc1ccccc1NC(=O)C1C2c3ccccc3C(c3ccccc32)C1C (stereo not drawn) | -12.6 | -4.0
O=C(NCc1cccc(Cl)c1)c1cc2n(n1)CCCN(Cc1ccc(Cl)cc1)C2=O | 12.4 | 64.2*
COc1ccc(C2CC(=O)C3=C(C2)Nc2ccccc2NC3c2ccc(Cl)s2)cc1OC (stereo not drawn) | 5.1 | 56.0*
CC(=O)c1ccc(S(=O)(=O)NCCC2CCN(C(=O)c3ccc(C)cc3)CC2)cc1 | 3.1 | 57.5*
CC(=O)Nc1ccc2c(c1)C1C=CCC1C(C(=O)O)N2 (stereo not drawn) | -10.1 | 89.4*
CC1=NN(c2ccc(C)c(C)c2)C(=O)/C1=C/c1ccc([N+](=O)[O-])cc1 | 3.1 | 53.0*
O=C(Nc1ccc2c(c1)CCCN2C(=O)C1CC1)c1cc(Br)ccc1Cl | -4.2 | -7.8
O=C(Cc1ccc([N+](=O)[O-])cc1)Nc1ccc(Nc2ccccc2)cc1 | -5.7 | 31.4
COc1cc(O)c(C(CCN2CCCCC2)c2ccc(N(C)C)cc2)c(OC)c1 (stereo not drawn) | -7.0 | 30.2
Nc1ccc(N=Nc2ccccc2)c(N)n1 | · | 52.5*
Cc1ccnc(Nc2ccc(N3CCN(C(=O)C4CCCC4)CC3)nn2)c1 | -5.0 | 54.7*
C(=C\c1ccco1)/c1nc2ccccc2[nH]1 | -3.0 | 48.9
COc1ccc(/C=C2\C(C)=C(C#N)c3nc(N)c(C#N)c(C)c32)cc1OC | -6.8 | 29.0
COc1ccc(-c2csc(NC(=O)c3ccc(Br)s3)n2)cc1OC | 64.0*! | 69.0*!
O=C1CCCN1CC1CCCNC1 (stereo not drawn) | -5.9 | -1.1
O=C(CN1C(=O)c2ccccc2S1(=O)=O)N1CCCCC1 | -2.0 | 0.9
Cc1ccc(C)c(N2CCN(C(=O)CC(C)(C)C)C(C)C2=O)c1 (stereo not drawn) | 0.0 | -5.1
CSc1ccc(Cc2nnc(NC(=O)c3cc(C)oc3C)o2)cc1 | -4.5 | 48.3
COc1ccccc1NC(=O)c1c(NC(=O)c2ccccc2Cl)sc2c1CCC2 | 1.7 | -3.8
Cc1cc2nccc(-c3cccs3)n2n1 | -4.7 | ·
Cc1nc2c(C(=O)O)cnn2c(C)c1Cc1ccccc1 | -20.3 | 4.0
CCc1nc(CC)n2ccn(Cc3cccc(C#N)c3)c(=O)c12 | 5.6 | -1.6
O=C(NCCCN1CCN(c2cccc(Cl)c2)CC1)C1(n2cccc2)CCCCC1 | -13.1 | 97.7*
SMILES | Pf apPOL block | mHTT-CaM PPI inh
COc1ccc([N+](=O)[O-])cc1NC(=O)C1CC(=O)NC(=N)S1 (stereo not drawn) | 58.7* | 1.0
O=C1CC[C@@H](O)CCN1CC[C@H](Sc1ccccc1)c1ccccc1 | -4.3 | 13.6
COc1ccc(C2CCCN2C(=O)Nc2cc(C)ccc2OC)cc1 (stereo not drawn) | -5.1 | 2.6
COCOCCn1cc(CN2CCS(=O)(=O)N(Cc3ccc(-c4ccc(Cl)cc4)cc3)C(C(C)C)C2=O)nn1 (stereo not drawn) | -29.1 | 41.8
COc1cc(O)c(C(CC(=O)N2CCCC2)c2ccc(N(C)C)cc2)c(OC)c1 (stereo not drawn) | -3.9 | 34.7
COc1ccc(NC(=O)C23CC4CC(C2)CC(C(=O)Nc2ccc(OC)c(OC)c2)(C4)C3)cc1OC | -4.6 | -3.7
CCC(C)NC(=O)C1CCN(c2cccc(Cl)c2C)C1=O (stereo not drawn) | -5.3 | 1.5
COc1nn(C)cc1C(=O)N1CCC(c2nnc(-c3ccco3)o2)CC1 | -7.5 | -18.7
COC(CNC(=O)C(=O)Nc1cccc(C(F)(F)F)c1)OC | -2.8 | ·
CCCNC(=O)C1(O)c2cc(Br)ccc2NC(=O)N1c1ccc(C)c(C)c1 (stereo not drawn) | -6.0 | 5.0
Cc1ccc(C(=O)N2CCc3c(c(C(=O)NCc4ccccc4)nn3C)C2)cc1 | -2.4 | 75.3*
CCCNC(=O)N1CCC2(CC1)c1cccn1-c1ccc(C)cc1N2CC | 3.6 | 100.3*
CCC(=O)N1CCc2cn(CC(C)C)c3cccc(c23)C1 | -4.9 | 53.6*
Cn1nc(C(=O)NCc2ccccc2)c2c1CCN(C(=O)c1ccccc1)C2 | 1.3 | 36.5
CCOc1ccc(-c2cc(C)n3nc(C(=O)Nc4ccc(Cl)cc4)cc3n2)cc1 | -0.8 | -3.0
COc1ccc2cc(C3CC(c4ccc(C)cc4)=NN3C(C)=O)c(Cl)nc2c1 (stereo not drawn) | 7.6 | 3.0
COc1ncc(NC(=O)C2CC=CCC2C(=O)OCC(Cl)=C(Cl)Cl)c(OC)n1 (stereo not drawn) | · | -3.0
CCNC(=O)N1CCOC(CN2CCN(c3ccc(C)c(C)c3)CC2)C1 (stereo not drawn) | -0.2 | 11.1
O=C(O)CCc1nn2c(nc3ccccc32)[nH]c1=O | 7.3 | -2.0
Cc1cc(Cl)ccc1OCC(O)CNC(C)c1ccccc1 (stereo not drawn) | -1.1 | 58.5*
CCCCCCC(=O)N1C/C=C\C(c2ccc(OC)cc2)N(Cc2ccc(F)cc2)C(=O)C1 (stereo not drawn) | -4.1 | 62.3*
CCn1c(C2CCN(Cc3ccc(F)cc3)C2)nc2cccnc21 (stereo not drawn) | -8.4 | 11.7
Cc1nc2ccc3nc(NC(=O)c4ccccc4[N+](=O)[O-])sc3c2s1 | 2.9 | 29.9

Source: PubChem
